PubChem BioAssay AID777 (Sanford-Burnham Center for Chemical Genomics, 2007)
Among all 96,000 compounds or so, about 19,000 (20%) were called active.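 Rule for the calls: active = blocking of liver enzyme CYP2C9 beyond about 50% at 5 µM (limit read from the data); inactive = the rest.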 The list is a sample of the results.

Biological target: Cytochrome P450 2C9 (Homo sapiens) (UniProt P11712)
Test: blockers of cytochrome P450 2C9 activity – biochemical, luminescence, ADME assay, primary screen (AID 777)
Conditions: CYP2C9 Supersomes, luciferin-H conversion, at 5 µM, stronger effect = higher value

Cytochrome P450 2C9 (Homo sapiens), sequence (P11712 whole entry, looked up): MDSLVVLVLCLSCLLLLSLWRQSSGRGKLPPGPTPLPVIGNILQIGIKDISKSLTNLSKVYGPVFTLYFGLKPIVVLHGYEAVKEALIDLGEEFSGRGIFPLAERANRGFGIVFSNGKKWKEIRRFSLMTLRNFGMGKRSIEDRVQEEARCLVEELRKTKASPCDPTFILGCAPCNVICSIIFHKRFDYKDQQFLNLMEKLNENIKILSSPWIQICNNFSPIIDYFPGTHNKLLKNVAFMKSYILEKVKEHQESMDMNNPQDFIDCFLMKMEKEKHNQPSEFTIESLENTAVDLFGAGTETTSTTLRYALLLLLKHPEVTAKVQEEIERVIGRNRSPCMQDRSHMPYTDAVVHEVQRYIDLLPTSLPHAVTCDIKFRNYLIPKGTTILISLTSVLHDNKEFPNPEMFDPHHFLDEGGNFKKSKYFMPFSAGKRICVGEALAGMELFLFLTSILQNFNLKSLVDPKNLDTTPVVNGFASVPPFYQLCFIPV

Structure (SMILES)	inhibition
COc1ccc(Cn2c(C)c(C)c(C#N)c2NC(=O)Nc2ccc(F)cc2)cc1	13.6% (inactive)
N#C/C(=C1\CCCN1)c1nc(-c2ccccc2)cs1	40.4% (inactive)
O=C(COc1cc(Cl)c(Cl)cc1Cl)NC(=O)NC1CCCC1	-13% (inactive)
Cc1ccc(S(=O)(=O)NC(C)C(=O)Nc2ccccc2C(=O)N2CCCC2)cc1 (stereo unspecified)	44.1% (inactive)
CCc1c(O)nc(SCC(=O)N2CCCCC2)n(-c2ccccc2C)c1=O	4.6% (inactive)
CCn1nc(NC(=O)c2ccco2)c2cc3ccc(C)cc3nc21	19.8% (inactive)
Cc1ccc(N2CCN(S(=O)(=O)N(C)C)CC2)cc1Cl	11% (inactive)
Nc1c(-c2ccc(F)cc2)cnc2ncnn12	-25.1% (inactive)
COC(=O)c1cc(OC)c(OC)cc1NC(=O)C1CCCO1 (stereo unspecified)	20.4% (inactive)
COc1ccc(OC)c(S(=O)(=O)N(C)CC(=O)N2CCN(c3ccccc3)CC2)c1	78.3% (active)
CCC(=O)NNc1cc(=O)c2c(=O)n(C)c(=O)n(C)c2[nH]1	4% (inactive)
O=C(CCC(=O)OCc1cccc(C(=O)Oc2ccccc2)c1)Nc1cccc2ccccc12	95.5% (active)
Cc1ccc(-c2nnc(-n3nnc4ccccc43)c3ccccc23)cc1	8.4% (inactive)
CCCC1C(c2ccccc2)C(C#N)(C#N)C2(C#N)CC1(N)NC2=O (stereo unspecified)	4.8% (inactive)
CC1=C(C(N)=O)C(c2sccc2C)n2nnnc2N1 (stereo unspecified)	-4.8% (inactive)
CCOC(=O)N1CCN(C(=O)C2CC(c3ccc(F)cc3)=NO2)CC1 (stereo unspecified)	8.8% (inactive)
Cc1cccc(N2C(=O)C3C(c4ccccc4)OC4(C(=O)c5ccccc5C4=O)C3C2=O)c1 (stereo unspecified)	-8.4% (inactive)
CCN(CC)CCNC(=O)CCCCCn1c(=O)[nH]c2cc(C(=O)OC)ccc2c1=O	2.6% (inactive)
Nn1c(Cc2cccc3ccccc23)nnc1SCC(=O)N1CC(=O)Nc2ccccc21	-64.6% (inactive)
CCN1CCN(C(=O)c2ccccc2N(C)S(=O)(=O)c2ccc(C)cc2)CC1	-1.6% (inactive)
CCn1c(Cc2cccs2)nnc1SCC(=O)c1ccc(C)cc1	78.7% (active)
CCOc1ccc(OCC)c(NC(=O)C(NS(=O)(=O)c2ccc3c(c2)oc(=O)n3C)C(C)C)c1 (stereo unspecified)	17.9% (inactive)

Structure (SMILES)	inhibition
COc1cc(C2C(C(=O)c3sc(C)nc3C)=C(O)C(=O)N2CCN(C)C)cc(OC)c1OC (stereo unspecified)	79% (active)
Cc1ccc(C(=O)NC2CCN(C(=O)N3CCOCC3)CC2)cc1	-6.4% (inactive)
O=C(CSc1nnnn1C1CCCC1)Nc1ccc2c(c1)OCCO2	62.4% (active)
CCc1nnc(NC(=O)CCC(=O)O)s1	-9.1% (inactive)
Cc1ccc(C(=O)N/C(=C/C=C/c2ccccc2)C(=O)NCc2ccco2)cc1	36% (inactive)
O=C(Cc1cccs1)N1CCCC(c2nc(-c3ccc(S(=O)(=O)N4CCCC4)cc3)no2)C1 (stereo unspecified)	47.8% (inactive)
O=C(COc1ccc2oc3c(c2c1)CCCC3)Nc1ccccn1	2.1% (inactive)
CCc1c(O)nc(SCC(=O)Nc2ccccc2)n(C(C)CC)c1=O (stereo unspecified)	11.7% (inactive)
CN1CCN(CC(=O)Nc2sc3c(c2C#N)CCC(C(C)(C)C)C3)CC1 (stereo unspecified)	33.8% (inactive)
COc1ccccc1N1CC(C(=O)Nc2ccc(S(=O)(=O)N3CCOCC3)cc2)CC1=O (stereo unspecified)	8.1% (inactive)
O=C(CN1CCN(S(=O)(=O)c2ccc(F)cc2)CC1)Nc1ccccc1F	40.4% (inactive)
CC1Cc2ccccc2N1C(=O)Cn1cnc2ccccc2c1=O (stereo unspecified)	34.6% (inactive)
COc1ccc(CN2CCCCC2C)cc1OC (stereo unspecified)	-9.7% (inactive)
O=C(Nc1ccc2c(c1)nc1n2CCCCC1)c1cc(S(=O)(=O)N2CCOCC2)ccc1Cl	43.5% (inactive)
COCc1cc(C)nc(Nc2cc(C)ccc2C)c1C#N	15.6% (inactive)
Cc1cc(=O)oc(C)c1C(=O)N1CCCCC1	4.9% (inactive)
CC/S(CC1CC1(Cl)Cl)=N\S(=O)(=O)c1ccc(C)cc1 (stereo unspecified)	-9% (inactive)
Cn1c(SCC(=O)Nc2cccc(NC(=O)c3cccs3)c2)nnc1-c1ccncc1	89.8% (active)
O=C(CN1CCN(c2ccc(Cl)cc2)CC1)N1CCCC1	57.4% (active)
COc1ccc(OC)c(S(=O)(=O)Nc2ccccc2F)c1	57.6% (active)
Cc1onc(-c2ccccc2Cl)c1C(=O)NCCn1ccc2ccccc21	54.6% (active)
Cc1ccc(S(=O)(=O)N2CCC(C(=O)N[C@@H](C)C(=O)NCc3ccccc3)CC2)cc1	-9.2% (inactive)

Structure (SMILES)	inhibition
O=C(CN1CCSCC1)N/N=C/c1ccc(F)cc1	17.1% (inactive)
Cc1cccc(Cn2c(SCCO)nc3c2c(=O)n(C)c(=O)n3C)c1	54% (active)
O=C(NCc1ccccn1)c1ccc2nc(-c3ccco3)c(-c3ccco3)nc2c1	67.3% (active)
Cc1cc(=O)n(C)c(=O)n1CCCNc1ccccc1	11.2% (inactive)
Cc1occc1C(=O)NNC(=S)NCC(C)C	12.4% (inactive)
CCN(Cc1ccccc1)C(=O)CSc1nc(C)cc2c1C(=O)OC2	-130% (inactive)
CCCSC(=S)NC1CCS(=O)(=O)C1 (stereo unspecified)	19.1% (inactive)
COc1cc2c(cc1OC)C(c1ccncc1)CC(=O)N2 (stereo unspecified)	34.4% (inactive)
CCc1ccc(Nc2ncc3c(n2)CC(c2ccco2)CC3=O)cc1 (stereo unspecified)	8.9% (inactive)
CCCOn1c(-n2nc(C)cc2C)nc2ccccc2c1=O	11.3% (inactive)
COC(=O)Cn1c2ccc(C)cc2c2nc(C)sc21	22.4% (inactive)
CCCOc1ccc(NC(=O)C2CCCNC2=O)cc1 (stereo unspecified)	1.9% (inactive)
O=C(Nc1ccn(Cc2ccccc2F)n1)c1ccc(COc2ccc(Cl)cc2Cl)o1	92.6% (active)
COC(=O)c1c(CCl)noc1C(=O)NC(C)C	-0.5% (inactive)
CCOC(=O)NNC(=O)c1ccc(Cl)cc1	1.4% (inactive)
C=CCOc1ccc(Cl)cc1CNCCCN1CCOCC1	9.4% (inactive)
COc1ccc(-c2c3c(=O)n(C)c(=O)n(C)c3cn2-c2cccc(OC)c2)cc1	4.2% (inactive)
Brc1ccc(/C=N/N2CCN(C3c4ccccc4-c4ccccc43)CC2)s1	25.4% (inactive)
O=C(CCCN1C(=O)c2ccccc2C1=O)Oc1ccc(Cl)cc1	19.8% (inactive)
CCCCOc1ccc(C(C)(O)CCN2CCOCC2)cc1 (stereo unspecified)	-4.9% (inactive)
CCn1c(NC(=O)c2ccccc2)c(-c2cccs2)c(=O)c2ccccc21	86.7% (active)
N=c1c2c3c(sc2ncn1CCCN1CCOCC1)CCCCC3	6.9% (inactive)
